The values that follow come from the supplement of paper PMC6555819.

The assay has as its system VDR:RXRa (NR concentration 270 nM, RXRa partner concentration 90 nM). Nature of the assay: PBM binding z-score (relative to random genomic background probes); higher = stronger binding; sequences stand for … in GC…GCGATTGACAGCGTAGAATGAAGG
The protocol:
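Protein-binding microarray (Agilent 4x180K custom design, double-stranded 60-nt probes: 5' GC cap, 34-nt variable region, 24-nt constant primer region; full probe sequence given). Purified or IVT nuclear receptor:RXRα heterodimers (3:1 NR:RXRα, mostly 270:90 nM) or homodimers were incubated for 1 h in PBS with 2% milk and no ligand, then detected with Alexa488 antibodies. Fluorescence from o1-orientation probes (~5 replicates averaged) was converted to z-scores against 500 random hg19 background probes. Variable regions are seed direct-repeat (DR0–DR5) sites, all their single-nucleotide variants and half-site ablations.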
The sequence CGAACTAAGTCAGAACAGGACAGTGAAGGATGAT displayed a PBM binding z-score of -0.25.

As for CGTCCAAGGTCAAGGTCGGTGAAAGAGACTCGAA, the PBM binding z-score was 4.2.

The sequence TCTAGGAGGCCAGAGGGTCACTCAAGAGGTACGG returned a PBM binding z-score of 1.68.

Regarding CCTGCTAGCTCATGGTCAGCTAATCTACAGTATG, the PBM binding z-score was -0.366.

With ACAGATAGGTGAGTGAAGGTAACTCAGCTGGACG, the PBM binding z-score was -0.335.

The sequence TCATATAGGTAAAGGTGAAGGTCGAACGATATGA gave a PBM binding z-score of 1.63.

TCTGGCAGGCCAGAGGGTCACTCAAGAGGTACGG showed a PBM binding z-score of 1.5.

The sequence TTACAAAGGTGAAGGTCGTTGATCCCTCTGTAGA came in with a PBM binding z-score of 2.19.

AGTCAGAGTTCACTAGGTAACGTAAGATTCAGCT gave a PBM binding z-score of 4.82.

As for AGAATGAGGTTATTAAGATCAGGAAATTGCGGTC, the PBM binding z-score turned out to be 2.43.

As for ATATTTAGGTTACATCCGGGTCATTCAGGCTATG, the PBM binding z-score was determined as 4.13.

The sequence AATACAGGGTCACTAGGCCAGCGTAGGTACGAAT yielded a PBM binding z-score of 4.16.

In turn, TCTCGGAGGACACGAATGGTCAGAGCTCGACATC displayed a PBM binding z-score of -0.0797.

For GCTCGGAGGACAAGCTCAGAGCTTTGTCCGTAGA, the PBM binding z-score is -0.646.

Sequence CGAACGAGGGCGTGAGTTGATAGCAAATGCCGAT came in with a PBM binding z-score of 0.224.

The sequence CCTACTGGTCCATCAGGTCATTGATATCAACGTT yielded a PBM binding z-score of 2.46.

ACTCGGAGGACAAAAGTCAGAGCTACGCCAGTGA returned a PBM binding z-score of -0.553.

Consider CCTTACGGGTCAATGTTATAGCACGGGTGGTACG, for which the PBM binding z-score stood at 2.57.

Sequence CGAACTAGGTCATCCAGGACTGTGAATACATTGA registered a PBM binding z-score of 2.81.

Regarding CAAACTAGGTCAAGAGGTCACAGTCCGCTTCCCG, the PBM binding z-score is 5.92.

As to TCTATTAGTTGAAGGGCAACCGTCGAGTCCGTTT, the PBM binding z-score amounted to 0.884.

The sequence TATACAGGGTCAAAAGCCAGAGTACGAATGTCGA had a PBM binding z-score of 4.1.

Take TCCGCTAGGTCAGTTGGTCAGCTAACGAGCTGCC: the PBM binding z-score is 0.232.

With TAGGCTAGGTCATGGGCCAGTATACCACGCGAAC, the PBM binding z-score is 1.98.

In turn, TCTAGTTGATCAAAGGTCACACACTCGAAATGCG returned a PBM binding z-score of 5.05.

In the case of AGAACGAGGGCAATGAGTTGATTGCACGGGTGGC, the PBM binding z-score was 5.07.

Regarding CAGCCTAGGTCAGGGGCAGTATAGGAGGAACGTT, the PBM binding z-score was found to be 0.806.

Sequence GTACCAAGGCGAATAGGTCGTTGATGAGTAGGCG came in with a PBM binding z-score of -0.145.

Sequence ATCTCTAGGTAAGACTCAGTTTAGTGAAGAACGC showed a PBM binding z-score of 0.468.

On to CAAACTAAGTCAAGAGGTCAAAGTCCGCTTCCCG, for which the PBM binding z-score came out at 5.15.

CCGACTGGGGCATAAGGTTACCATCAGCCAGCCC had a PBM binding z-score of -0.0341.

As for GATACAGGCTCAGCTAGAGGCCAGAGTATGGAAA, the PBM binding z-score was -1.02.

As for CGAACTAGGTCATTGACAGGACTGTGAATAGTAA, the PBM binding z-score was 1.65.

The sequence AGAATGAGGTTAAGAGCAGGGAAACAGAATACAT yielded a PBM binding z-score of 0.967.

In turn, TCTATTAGTTGGAGGGCAACCGACGAGTCCGTTT yielded a PBM binding z-score of 1.27.

In turn, GCTGCTAGGTCAAATGATGGTCAGCTAAAGCTCG gave a PBM binding z-score of 1.96.

For GATACAGGGTCAGCTAGAGGCCAAAGTATGGAAA, the PBM binding z-score was 4.26.

The sequence TGAATGTGGTTATAAGATCAGGGAACGTTGCAAA gave a PBM binding z-score of 0.157.

As for CCTAGCAGGGCAGGGTCACTCAAGCATTTCGCTT, the PBM binding z-score was determined as 2.88.

GCAGACAGGTGAAACGCAGGTCACTCAGGGTGGC showed a PBM binding z-score of 2.28.
